From PubChem BioAssay (Tox21)
Records with an inconclusive call do not appear. The source made the active and inactive calls. Unless noted, calls come from the whole dose curve; as a rule, active = well fitted curve in the direction sought with a large enough effect in the repeat runs; inconclusive = weak or mixed curves; inactive = no such curve, though single readings can be large; an effect the other way counts as inactive or inconclusive.

Assays:
[1] = qHTS RealTime-Glo MT Cell Viability Assay in HEK293 cells - 0 hour (AID 1224880); note: top concentration of the series differs between compounds; nearly all actives have a fitted effect of over 45% in size
Summary of the method: (§1)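 Measured as luminescence from the same continuously cultured HEK293 wells at successive time points (0, 8, 16, 24, 32, 40 h) after compound addition. Reagent present from seeding; dosing at 5 h; incubation 37 C.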

[2] = A CellTox Green Cytotoxicity Assay to monitor cytotoxicity in HEK293 cells - 32 hour (AID 1224881); note: nearly all actives have a fitted effect of over 40% in size; note: potency is the fitted concentration of half-maximal effect
Summary of the method: (§2)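 Homogeneous no-lysis format: HEK293 cell suspension mixed with CellTox Green reagent, seeded, incubated 5 h at 37 C/5% CO2, then dosed by pintool with compound in DMSO.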

[3] = A CellTox Green Cytotoxicity Assay to monitor cytotoxicity in HepG2 cells - 0 hour (AID 1224882); note: nearly all actives have a fitted effect of over 35% in size
Summary of the method: (§3)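 Fluorescent DNA-binding dye, 600 HepG2 cells/well, 5 h preincubation then compound in DMSO; same plates read at 0–40 h, 37 C.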

[4] = A CellTox Green Cytotoxicity Assay to monitor cytotoxicity in HepG2 cells - 32 hour (AID 1224883); note: nearly all actives have a fitted effect of over 50% in size; note: potency is the fitted concentration of half-maximal effect
Summary of the method: as §3

[5] = A CellTox Green Cytotoxicity Assay to monitor cytotoxicity in HEK293 cells - 8 hour (AID 1224884); note: nearly all actives have a fitted effect of over 35% in size
Summary of the method: as §2

[6] = qHTS RealTime-Glo MT Cell Viability Assay in HepG2 cells - 16 hour (AID 1224885); note: nearly all actives have a fitted effect of over 50% in size
Summary of the method: (§4)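 Real-time, nonlytic viability: 600 HepG2 cells/well mixed with NanoLuc enzyme plus prosubstrate; 5 h settle, compound (DMSO) added by pintool; luminescence monitored over 40 h at 37 C.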

[7] = qHTS RealTime-Glo MT Cell Viability Assay in HEK293 cells - 8 hour (AID 1224887); note: top concentration of the series differs between compounds; nearly all actives have a fitted effect of over 50% in size
Summary of the method: as §1

[8] = A CellTox Green Cytotoxicity Assay to monitor cytotoxicity in HEK293 cells - 16 hour (AID 1224888); note: nearly all actives have a fitted effect of over 35% in size
Summary of the method: as §2

[9] = qHTS RealTime-Glo MT Cell Viability Assay in HepG2 cells - 0 hour (AID 1224889); note: nearly all actives have a fitted effect of over 50% in size
Summary of the method: as §4

[10] = A CellTox Green Cytotoxicity Assay to monitor cytotoxicity in HepG2 cells - 8 hour (AID 1224890); note: nearly all actives have a fitted effect of over 45% in size
Summary of the method: as §3

[11] = qHTS assay to identify small molecule antagonists of the estrogen receptor alpha (ER-alpha) signaling pathway using the BG1 cell line in the presence of 0.1 nM 17-beta-estradiol - cell viability counter screen (AID 1259241); note: nearly all actives have a fitted effect of over 40% in size
Summary of the method: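 CellTiter-Fluor read (30 min, 37C) on ER-alpha/ERE-luc VM7Luc4E2 cells; 22 hr compound treatment; agonist 0.1 nM E2 final; same-well multiplex.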

[12] = qHTS assay to identify small molecule antagonists of the androgen receptor (AR) signaling pathway using the MDA cell line in the presence of 0.5 nM R1881 - cell viability counter screen (AID 1259242); note: nearly all actives have a fitted effect of over 45% in size
Summary of the method: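 Human breast carcinoma MDA-kb2 cells, cultured without CO2, receive compounds alongside 0.5 nM (final) R1881 agonist. After 16 hr at 37C, viability is taken as live-cell protease signal.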

[13] = molecular target: Androgen receptor (Homo sapiens) (UniProt P10275); assay: qHTS assay to identify small molecule antagonists of the androgen receptor (AR) signaling pathway using the MDA cell line in the presence of 0.5 nM R1881 (AID 1259243); note: nearly all actives have a fitted effect of over 50% in size; note: potency is the fitted concentration of half-maximal effect
Summary of the method: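 Cells: MDA-kb2 (MMTV-luc). Stimulus: 0.5 nM R1881. Time: 16 hr, 37C, no CO2. Detection: ONE-Glo luminescence after 30 min at RT.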

[14] = qHTS assay to identify small molecule HDAC inhibitors (AID 1259364);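 note: wild-type HCT-116 cells with endogenous class I/II HDAC activity; top concentration of the series differs between compounds; nearly all actives have a fitted effect of over 45% in size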
Summary of the method: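 After a 2 hr compound incubation (37C, 5% CO2), HCT-116 cells seeded at 1,500/well the day before received HDAC-Glo reagent; signal read as luminescence after 30 min at room temperature.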

[15] = qHTS assay to identify small molecule HDAC inhibitors - cell viability counter screen (AID 1259365)
Summary of the method: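 To flag cytotoxic hits, 1,500 wild-type HCT-116 cells per well, plated the day before, receive test compounds for 2hr at 37 C before CellTiter-Glo reagent and a luminescence read.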

[16] = qHTS assay to identify small molecule agonists of the sonic hedgehog signaling (Shh) pathway - cell viability counter screen (AID 1259366); note: nearly all actives have a fitted effect of over 50% in size
Summary of the method: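 Fluorescence from CellTiter-Fluor reports live cells in this counter screen. NIH/3T3-derived Gli1-Luc reporter cells receive test compounds for 24hr at 37C; reagent goes in at 23hr.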

[17] = qHTS RealTime-Glo MT Cell Viability Assay in HEK293 cells - 24 hour (AID 1224886); note: nearly all actives have a fitted effect of over 50% in size; note: potency is the fitted concentration of half-maximal effect
Summary of the method: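 Cells + reagent dispensed (600 cells/well, HEK293) → 5 h at 37 C/5% CO2 → 23 nL compound in DMSO pinned → 40 h at 37 C → luminescence read at 0, 8, 16, 24, 32, 40 h.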

[18] = molecular target: Estrogen receptor (Homo sapiens) (UniProt P03372); assay: qHTS assay to identify small molecule antagonists of the estrogen receptor alpha (ER-alpha) signaling pathway using the BG1 cell line in the presence of 0.1 nM 17-beta-estradiol (AID 1259244); note: nearly all actives have a fitted effect of over 50% in size; note: potency is the fitted concentration of half-maximal effect
Summary of the method: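 Seeding of stripped-serum-adapted VM7Luc4E2 cells, 24 h attachment, compound transfer, then 0.1 nM final 17beta-estradiol; after 22 h incubation, ONE-Glo reagent and luminescence reading.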

[19] = qHTS assay to identify small molecule antagonists of the sonic hedgehog signaling (Shh) pathway - cell viability counter screen (AID 1259367); note: nearly all actives have a fitted effect of over 55% in size
Summary of the method: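 Fluorescence read-out (CellTiter-Fluor, 1 hr at 37C) taken after 23 hr compound treatment of 3T3 Gli1-Luc cells stimulated with conditioned medium. Cells were seeded at 2,000 per well and pre-incubated 4 hr.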

[20] = qHTS assay to identify small molecule phospholipidosis (PLD) inducers (AID 1259344; active = well fitted curve in the direction sought with a large enough effect; an effect the other way counts as inactive or inconclusive)
Summary of the method: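 Read-out is LipidTOX Red fluorescence (ex 595/em 615) imaged in HepG2 cells after 24 h compound exposure at 37 C, with Hoechst nuclear counterstain (ex 352/em 461) allowing per-cell normalisation.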
% is set by controls: 0 for no effect and ±100 for the full control effect.

Chain of Androgen receptor (Homo sapiens) (P10275 whole entry, looked up): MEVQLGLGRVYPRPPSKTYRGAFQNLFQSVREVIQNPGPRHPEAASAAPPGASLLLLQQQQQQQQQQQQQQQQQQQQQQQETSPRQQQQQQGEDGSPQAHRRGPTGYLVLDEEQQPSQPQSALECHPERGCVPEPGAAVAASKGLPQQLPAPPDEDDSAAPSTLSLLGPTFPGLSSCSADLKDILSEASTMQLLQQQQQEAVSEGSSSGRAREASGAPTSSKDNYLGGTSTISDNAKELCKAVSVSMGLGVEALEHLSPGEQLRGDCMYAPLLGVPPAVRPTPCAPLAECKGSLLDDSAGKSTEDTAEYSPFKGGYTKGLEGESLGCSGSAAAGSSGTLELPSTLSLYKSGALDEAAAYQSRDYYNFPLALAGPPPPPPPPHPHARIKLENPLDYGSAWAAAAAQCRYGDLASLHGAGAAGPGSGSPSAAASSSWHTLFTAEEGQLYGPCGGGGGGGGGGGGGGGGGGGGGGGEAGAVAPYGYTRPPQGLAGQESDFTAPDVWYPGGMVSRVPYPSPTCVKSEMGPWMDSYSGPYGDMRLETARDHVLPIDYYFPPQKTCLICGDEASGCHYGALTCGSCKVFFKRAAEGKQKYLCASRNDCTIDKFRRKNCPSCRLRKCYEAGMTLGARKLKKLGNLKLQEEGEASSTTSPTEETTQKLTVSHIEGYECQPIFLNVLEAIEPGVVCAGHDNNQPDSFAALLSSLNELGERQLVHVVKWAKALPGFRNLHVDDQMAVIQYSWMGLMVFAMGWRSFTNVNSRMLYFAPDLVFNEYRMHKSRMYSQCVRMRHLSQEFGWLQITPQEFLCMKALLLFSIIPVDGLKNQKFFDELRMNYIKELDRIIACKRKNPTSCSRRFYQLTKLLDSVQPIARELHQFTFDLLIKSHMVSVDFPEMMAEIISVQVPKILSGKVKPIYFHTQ
Chain of Estrogen receptor (Homo sapiens) (P03372 whole entry, looked up): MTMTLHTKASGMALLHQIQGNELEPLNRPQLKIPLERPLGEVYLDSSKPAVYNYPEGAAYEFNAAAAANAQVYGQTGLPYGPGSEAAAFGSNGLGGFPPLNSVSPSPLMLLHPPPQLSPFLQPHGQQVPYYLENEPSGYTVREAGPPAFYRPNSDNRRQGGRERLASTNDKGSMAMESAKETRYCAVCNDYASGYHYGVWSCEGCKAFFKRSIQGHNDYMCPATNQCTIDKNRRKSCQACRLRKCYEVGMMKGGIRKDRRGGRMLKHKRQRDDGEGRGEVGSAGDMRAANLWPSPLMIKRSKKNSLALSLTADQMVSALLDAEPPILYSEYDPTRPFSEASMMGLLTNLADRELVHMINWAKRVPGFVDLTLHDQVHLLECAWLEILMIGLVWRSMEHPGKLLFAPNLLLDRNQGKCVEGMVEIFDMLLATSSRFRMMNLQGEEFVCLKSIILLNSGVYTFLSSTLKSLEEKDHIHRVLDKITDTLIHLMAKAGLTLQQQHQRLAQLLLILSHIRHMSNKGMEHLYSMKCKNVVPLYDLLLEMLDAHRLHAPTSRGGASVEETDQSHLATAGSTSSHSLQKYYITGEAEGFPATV

N#CCC#N
inactive: Potency [1] | Potency [2] | Potency [3] | Potency [4] | Potency [5] | Potency [6] | Potency [7] | Potency [8] | Potency [9] | Potency [10] | Potency [11] | Potency [12] | Potency [14] | Potency [15] | Potency [16]
active: Potency [13] 10.9 µM

O=C(CBr)Nc1ccc(Cl)cc1C(=O)c1ccccc1F
inactive: Potency [1] | Potency [2] | Potency [3] | Potency [4] | Potency [5] | Potency [6] | Potency [17] | Potency [7] | Potency [8] | Potency [9] | Potency [11] | Potency [18] | Potency [14] | Potency [15] | Potency [16] | Potency [19]

CC(C)(C)C(O)C(Oc1ccc(Cl)cc1)n1cncn1 (stereo not given)
inactive: Potency [1] | Potency [2] | Potency [3] | Potency [5] | Potency [6] | Potency [8] | Potency [9] | Potency [10] | Potency [11] | Potency [12] | PLD induction [20] -1.67% [at 3.15 µM] | Potency [14] | Potency [15] | Potency [16]
active: Potency [4] 43.6 µM | Potency [17] 12.3 µM

C=C(C#N)CCC#N
inactive: Potency [1] | Potency [2] | Potency [3] | Potency [4] | Potency [5] | Potency [6] | Potency [17] | Potency [7] | Potency [8] | Potency [9] | Potency [12] | Potency [18] | Potency [14] | Potency [15] | Potency [16]

CCCCN(N=O)C(=N)N[N+](=O)[O-]
inactive: Potency [1] | Potency [2] | Potency [3] | Potency [4] | Potency [5] | Potency [6] | Potency [17] | Potency [7] | Potency [8] | Potency [9] | Potency [11] | Potency [12] | Potency [14] | Potency [15] | Potency [16] | Potency [19]

Cl/C=C\C[N+]12CN3CN(CN(C3)C1)C2
inactive: Potency [1] | Potency [2] | Potency [3] | Potency [4] | Potency [5] | Potency [6] | Potency [7] | Potency [8] | Potency [9] | Potency [10] | Potency [11] | Potency [12] | Potency [14] | Potency [15] | Potency [16] | Potency [19]

CO/N=C(/C(=O)OC)c1ccccc1COc1ccccc1C
inactive: Potency [1] | Potency [2] | Potency [3] | Potency [4] | Potency [5] | Potency [6] | Potency [17] | Potency [8] | Potency [9] | Potency [10] | Potency [18] | Potency [14] | Potency [15] | Potency [16] | Potency [19]
active: Potency [13] 17.2 µM

O=C(NC(=O)c1c(F)cccc1F)Nc1ccc(OC(F)(F)C(F)OC(F)(F)F)c(Cl)c1 (stereo not given)
inactive: Potency [1] | Potency [2] | Potency [3] | Potency [4] | Potency [5] | Potency [6] | Potency [17] | Potency [7] | Potency [8] | Potency [9] | Potency [12] | Potency [18] | Potency [14] | Potency [15] | Potency [16] | Potency [19]

CN1C(=O)C(O)N=C(c2ccccc2)c2cc(Cl)ccc21 (stereo not given)
inactive: Potency [1] | Potency [2] | Potency [3] | Potency [4] | Potency [5] | Potency [6] | Potency [7] | Potency [8] | Potency [9] | Potency [10] | Potency [11] | Potency [12] | outcome [20] | Potency [14] | Potency [15] | Potency [16] | Potency [19]
active: Potency [18] 56.4 µM

CC(=O)C(C)(C)C
inactive: Potency [1] | Potency [2] | Potency [3] | Potency [4] | Potency [5] | Potency [6] | Potency [17] | Potency [7] | Potency [8] | Potency [9] | Potency [11] | Potency [18] | Potency [14] | Potency [15] | Potency [16] | Potency [19]

NCCCNCCCN
inactive: Potency [1] | Potency [3] | Potency [4] | Potency [5] | Potency [6] | Potency [17] | Potency [7] | Potency [9] | Potency [10] | Potency [11] | Potency [12] | Potency [13] | Potency [14] | Potency [15] | Potency [16] | Potency [19]
active: Potency [2] 62.6 µM

CCBr
inactive: Potency [1] | Potency [2] | Potency [3] | Potency [4] | Potency [5] | Potency [6] | Potency [17] | Potency [7] | Potency [8] | Potency [9] | Potency [14] | Potency [15] | Potency [16]

[CH3][Sn]([CH3])([Cl])[Cl]
inactive: Potency [1] | Potency [2] | Potency [3] | Potency [4] | Potency [5] | Potency [6] | Potency [7] | Potency [8] | Potency [9] | Potency [10] | Potency [11] | Potency [12] | Potency [14] | Potency [15] | Potency [16] | Potency [19]

Cc1ccc(-c2c(Cl)nc(C#N)n2S(=O)(=O)N(C)C)cc1
active: Potency [13] 38.5 µM | Potency [18] 43.2 µM
inactive: Potency [1] | Potency [2] | Potency [3] | Potency [4] | Potency [5] | Potency [6] | Potency [17] | Potency [7] | Potency [8] | Potency [10] | Potency [15]
